Laboratory results published in PubChem BioAssay (NCI).
This is part of a sample that, as a whole, favours compounds with a hit. Of some 83,000 tested, about 20% had one in any assay.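 Cells were grown in 96-well plates and exposed to the test compound at a single concentration for 48 hours; results are reported as percent growth, with values below 10 considered active.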 Activity calls are given as the source filed them.

These molecules were tested on U251 CNS (assay: NCI-60 one-dose screen, 48 h (100 = growth as untreated, 0 = no growth, -100 = all killed)). Settings: 10 µM unless noted.

Structure (SMILES)	growth
CC(C)OC1=C(Cl)C(=O)c2ccccc2C1=O	57.4% (inactive)
CS(=O)(=O)Nc1cccc(C(=O)NCc2ccc(N3CCOCC3)cc2)c1	107% (inactive)
COc1ccc(S(=O)(=O)ON=C2C=C(C)C(=O)C(C)=C2)cc1	94.4% (inactive)
CCOC(=O)c1c(Cl)c2c(n1Cc1cc(OC)cc(OC)c1)-c1oncc1CCC2	33.2% (inactive)
NC(=S)N/N=C1\c2ccccc2-c2c(F)c(F)c(F)c(F)c21	63.9% (inactive)
COCCOC1=C(Cl)C(=O)c2ccccc2C1=O	8.18% (active)
O=C1C(OCCOc2ccccc2)=C(OCCOc2ccccc2)C(=O)c2ccccc21	18.9% (inactive)
N#Cc1c(O)c2c(c(O)c1C#N)C(=O)c1ccccc1C2=O	3.42% (active)
COc1cc(/C=C/C(=O)CC(=O)/C=C/c2cc(Br)c(OC)c(OC)c2)cc(Br)c1OC	105% (inactive)
CCN1CCN(c2ccc(Nc3ncc4ccc5ncn(C(C)C)c5c4n3)nc2)CC1	14.1% (inactive)
Nc1nc2c(s1)CCc1c-2c(Br)n(Cc2ccccc2)c1Br	91.6% (inactive)
O=c1onc(-c2ccccc2)c2ccccc12	98.7% (inactive)
CCCCCn1c(=N)n(CC(O)COc2cccc(C)c2)c2ccccc21 (stereo not drawn)	1.64% (active)
COc1ccc(-c2nn(-c3ccc(NC(=O)c4ccc(Cl)c(Cl)c4)cc3)cc2-c2ccncc2)cc1Cl	25% (inactive)
CCC(C)Oc1cc(/C=N/NC(=O)c2cnn3c2NC(c2ccccc2)C3)ccc1OC (stereo not drawn)	34.8% (inactive)
COc1cccc(OC)c1OC(=O)c1ccccc1	94.8% (inactive)
C=C[C@H]1C[C@@H]2C[C@@H]3[C@H]4C/C=C\C(=O)NCCCC5NC(=O)C(=C(O)/C=C/[C@@H]4CC(=O)[C@H]3[C@@H]2[C@H]1C)C5=O (stereo partly drawn)	-96.4% (active)
Cc1nc2ccc(Cl)cc2n1C	99.7% (inactive)
C=C1CC[C@@H]2[C@@](C)(CCC[C@]2(C)C(=O)O)[C@@H]1CC[C@H](CO)CCO	102% (inactive)

Structure (SMILES)	growth
Fc1c[c-]c(-c2ccccn2)c(F)c1.Fc1c[c-]c(-c2ccccn2)c(F)c1.[Cl][Pt+].[Cl][Pt+].c1ccc([PH+](C[PH+](c2ccccc2)c2ccccc2)c2ccccc2)cc1	15% (inactive)
O=C(NCc1cccnc1)c1ccc([N+](=O)[O-])o1	4.88% (active)
COc1ccc(NS(=O)(=O)c2ccc(-c3cnc(C4CC4)o3)cc2)cc1	56.5% (inactive)
NC1=NC(c2ccccc2OS(=O)(=O)c2ccc(Br)cc2)n2c(nc3ccccc32)N1 (stereo not drawn)	86.9% (inactive)
O=C(Nc1ccccc1)Oc1cccc2cccnc12	70.5% (inactive)
CCC12CCC3c4ccc(O)cc4CCC3C1CC(O)C2O (stereo not drawn)	56.5% (inactive)
Cc1ccc(S(=O)(=O)N2CCc3ccc(O)c4c3C2Cc2ccc3c(c2-4)OCO3)cc1 (stereo not drawn)	12.7% (inactive)
COC(=O)c1c2c(c(C)[n+]([O-])c1C)C(=O)C=C(NCc1cccc(OC)c1)C2=O	-39.3% (active)
O=C(c1cnn2c1NC(c1ccc(F)cc1)C2)N1CCCCC1 (stereo not drawn)	97.1% (inactive)
O=C1NC(=O)C2(CCCC2C(=O)O)N1 (stereo not drawn)	96.7% (inactive)
CON=C1C[C@]2(C[C@@H]3C[C@@H](C/C=C(\C)C[C@@H](C)/C=C/C=C4\CO[C@@H]5[C@H](O)C(C)=C[C@@H](C(=O)O3)[C@]45O)O2)O[C@H](/C(C)=C/C(C)C)[C@H]1C	39.5% (inactive)
COc1cc(/C=C/C(=O)C(=Cc2ccc(F)c(F)c2)C(=O)/C=C/c2ccc(O)c(OC)c2)ccc1O	18.8% (inactive)
CCOC(=O)c1[nH]c2cc(Cl)ccc2c1[C@@H](C(=O)NC(C)(C)C)N(CC)C(=O)CCCCC#Cc1cccc2c1CN(C1CCC(=O)NC1=O)C2=O (stereo partly drawn)	27.8% (inactive)
O=C1/C(=C/c2ccccc2F)CNC/C1=C\c1ccccc1F	-85.3% (active)
COc1cc(C2C3=C(COC3=O)N(CCO)c3cc4c(cc32)OCO4)cc(OC)c1O (stereo not drawn)	21.4% (inactive)
CCCCCCCC/C=C\CCCCCCCCOc1cccc(CC(=O)NCC[N+]2(C)CCOCC2)c1	51% (inactive)
COc1ccccc1CNCCCCCCCCCCCCN1C(=O)c2ccc3c4c(ccc(c24)C1=O)C(=O)N(CCCCCCCCCCCCNCc1ccccc1OC)C3=O	-28.6% (active)
CC(C)NCC(O)COc1ccc(CCOCC2CC2)cc1 (stereo not drawn)	99.4% (inactive)
Clc1ccc(C2=NN(c3ccccc3)[C@H](c3cn(-c4ccccc4)nc3-c3ccccc3)C2)cc1	93.1% (inactive)
